# Shown is part of a subset that was picked to be rich in the strongest signals.
# B1: CCL1 (Coprinopsis cinerea) (protein)
# chain: MDTQAKPPAGRYVIYNRVLSPNGEKLALTYPGYQREALTLTPLHHSANQIWILNNWDATTSSLTPETARNTQVGWGSGNVPIVLPPGNYVWTLASSAGGYIIQDGGKTVYWNAGEAVANTKVSIGGDNGLQARWIFERV
# Columns and labels:
# Experiment in all cases: glycan array binding signal (z-score within array); higher = stronger binding
# Conditions in all cases: glycan notation: IUPAC condensed, linker removed
# [1] = molecular target: Fuc(a1-2)Gal(b1-3)GlcNAc6S
# In short: (§1)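 Glycan array data were curated from 3228 arrays in the Consortium for Functional Glycomics database and kept only where the protein sequence was available. Glycan names were converted to IUPAC-condensed notation, and columns mapping to the same glycan were averaged. The binding signal is a within-array Z-score, averaged across arrays of the same protein sequence at different concentrations or buffers and across linkers. Negative Z-scores can be read as non-binding.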
# [2] = molecular target: Fuc(a1-2)Gal(b1-3)[Fuc(a1-4)]GlcNAc(b1-2)Man(a1-3)[Fuc(a1-2)Gal(b1-3)[Fuc(a1-4)]GlcNAc(b1-2)Man(a1-6)]Man(b1-4)GlcNAc(b1-4)GlcNAc
# In short: as §1
# [3] = molecular target: Fuc(a1-2)Gal(b1-3)[Fuc(a1-4)]GlcNAc(b1-2)Man(a1-6)[Fuc(a1-2)Gal(b1-3)[Fuc(a1-4)]GlcNAc(b1-2)Man(a1-3)]Man(b1-4)GlcNAc(b1-4)[Fuc(a1-6)]GlcNAc
# In short: as §1
# [4] = molecular target: Fuc(a1-2)Gal(b1-3)[Fuc(a1-4)]GlcNAc(b1-3)[Gal(b1-4)GlcNAc(b1-6)]Gal(b1-4)Glc
# In short: as §1
# Fuc(a1-2)Gal(b1-4)Glc = molecular target: Fuc(a1-2)Gal(b1-4)Glc
# In short: as §1
# [5] = molecular target: Fuc(a1-2)Gal(b1-4)GlcNAc(b1-3)[Fuc(a1-2)Gal(b1-4)GlcNAc(b1-6)]GalNAc
# In short: as §1
# [6] = molecular target: Fuc(a1-2)Gal(b1-4)[Fuc(a1-3)]GlcNAc(b1-3)[Neu5Ac(a2-6)Gal(b1-4)GlcNAc(b1-6)]Gal(b1-4)Glc
# In short: as §1
# [7] = molecular target: Fuc(a1-2)Gal6S(b1-4)Glc6S
# In short: as §1
# [8] = molecular target: Fuc(a1-2)[Gal(a1-3)]Gal(b1-3)GlcNAc(b1-2)Man(a1-3)[Fuc(a1-2)[Gal(a1-3)]Gal(b1-3)GlcNAc(b1-2)Man(a1-6)]Man(b1-4)GlcNAc(b1-4)GlcNAc
# In short: as §1
# [9] = molecular target: Fuc(a1-2)[Gal(a1-3)]Gal(b1-4)[Fuc(a1-3)]GlcNAc
# In short: as §1
# [10] = molecular target: Fuc(a1-2)[GalNAc(a1-3)]Gal(b1-4)GlcNAc(b1-3)Gal(b1-4)GlcNAc
# In short: as §1
# [11] = molecular target: Fuc(a1-3)[Gal(b1-4)]GlcNAc(b1-2)Man(a1-3)[Fuc(a1-3)[Gal(b1-4)]GlcNAc(b1-2)Man(a1-6)]Man(b1-4)GlcNAc(b1-4)GlcNAc
# In short: as §1
# [12] = molecular target: Fuc(a1-3)[Gal(b1-4)]GlcNAc(b1-3)Gal(b1-3)[Fuc(a1-4)]GlcNAc
# In short: as §1
# [13] = molecular target: Fuc(a1-3)[Gal(b1-4)]GlcNAc(b1-4)Gal(b1-4)[Fuc(a1-3)]GlcNAc(b1-4)Gal(b1-4)[Fuc(a1-3)]GlcNAc
# In short: as §1
# [14] = molecular target: Fuc(a1-3)[GalNAc(b1-4)]GlcNAc
# In short: as §1
# [15] = molecular target: Fuc(a1-3)[GalNAc(b1-4)]GlcNAc6S
# In short: as §1
# [16] = molecular target: Fuc(a1-3)[GalNAc3S(b1-4)]GlcNAc
# In short: as §1
# [17] = molecular target: Gal(a1-3)Gal(b1-3)[Fuc(a1-4)]GlcNAc(b1-2)Man(a1-3)[Gal(a1-3)Gal(b1-3)[Fuc(a1-4)]GlcNAc(b1-2)Man(a1-6)]Man(b1-4)GlcNAc(b1-4)GlcNAc
# In short: as §1
# Gal(a1-4)GlcNAc = molecular target: Gal(a1-4)GlcNAc
# In short: as §1
# Gal(b1-3)Gal = molecular target: Gal(b1-3)Gal
# In short: as §1
# Gal(b1-3)Gal(b1-4)GlcNAc = molecular target: Gal(b1-3)Gal(b1-4)GlcNAc
# In short: as §1
# Gal(b1-3)GalNAc = molecular target: Gal(b1-3)GalNAc
# In short: as §1
# [18] = molecular target: Gal(b1-3)GlcNAc(b1-2)Man(a1-3)[Gal(b1-3)GlcNAc(b1-2)Man(a1-6)]Man(b1-4)GlcNAc(b1-4)GlcNAc
# In short: as §1
# [19] = molecular target: Gal(b1-3)GlcNAc(b1-3)Gal(b1-4)[Fuc(a1-3)]GlcNAc(b1-6)[Gal(b1-3)GlcNAc(b1-3)]Gal(b1-4)Glc
# In short: as §1
# [20] = molecular target: Gal(b1-4)GlcNAc(b1-2)Man(a1-3)[GlcNAc(b1-2)Man(a1-6)]Man(b1-4)GlcNAc(b1-4)GlcNAc
# In short: as §1
# [21] = molecular target: Gal(b1-4)GlcNAc(b1-2)Man(a1-6)Man(b1-4)GlcNAc(b1-4)GlcNAc
# In short: as §1
# [22] = molecular target: Gal(b1-4)GlcNAc(b1-2)[Gal(b1-4)GlcNAc(b1-6)]Man(a1-6)[Gal(b1-4)GlcNAc(b1-2)Man(a1-3)]Man(b1-4)GlcNAc(b1-4)GlcNAc
# In short: as §1
# [23] = molecular target: Gal(b1-4)GlcNAc(b1-6)GalNAc
# In short: as §1
# [24] = molecular target: Gal3S(b1-3)[Fuc(a1-4)]GlcNAc
# In short: as §1
# Gal3S(b1-4)GlcNAc = molecular target: Gal3S(b1-4)GlcNAc
# In short: as §1
# Gal6S(b1-3)GlcNAc = molecular target: Gal6S(b1-3)GlcNAc
# In short: as §1
# GalNAc(b1-4)GlcNAc = molecular target: GalNAc(b1-4)GlcNAc
# In short: as §1
# Glc(b1-4)Glc = molecular target: Glc(b1-4)Glc
# In short: as §1
# Glc(b1-6)Glc = molecular target: Glc(b1-6)Glc
# In short: as §1
# [25] = molecular target: Man(a1-2)Man(a1-3)[Man(a1-2)Man(a1-6)]Man
# In short: as §1
# [26] = molecular target: Man(a1-2)Man(a1-6)[Man(a1-3)]Man(a1-6)[Man(a1-2)Man(a1-2)Man(a1-3)]Man(b1-4)GlcNAc(b1-4)GlcNAc
# In short: as §1
# [27] = molecular target: Neu5Ac(a2-3)Gal(b1-3)GalNAc(b1-4)[Neu5Ac(a2-3)]Gal(b1-4)Glc
# In short: as §1
# [28] = molecular target: Neu5Ac(a2-3)Gal(b1-3)GlcNAc
# In short: as §1
# [29] = molecular target: Neu5Ac(a2-3)Gal(b1-3)[Neu5Ac(a2-6)]GalNAc
# In short: as §1
# [30] = molecular target: Neu5Ac(a2-3)Gal(b1-4)GlcNAc(b1-3)Gal(b1-4)[Fuc(a1-3)]GlcNAc
# In short: as §1
# [31] = molecular target: Neu5Ac(a2-3)Gal(b1-4)[Fuc(a1-3)]GlcNAc(b1-3)Gal
# In short: as §1
# [32] = molecular target: Neu5Ac(a2-3)Gal(b1-4)[Fuc(a1-3)]GlcNAc(b1-3)Gal(b1-4)[Fuc(a1-3)]GlcNAc(b1-3)Gal(b1-4)[Fuc(a1-3)]GlcNAc
# In short: as §1
# [33] = molecular target: Neu5Ac(a2-3)Gal6S(b1-4)[Fuc(a1-3)]GlcNAc
# In short: as §1
# [34] = molecular target: Neu5Ac(a2-3)[Neu5Ac(a2-6)]GalNAc
# In short: as §1
# [35] = molecular target: Neu5Ac(a2-8)Neu5Ac(a2-3)[GalNAc(b1-4)]Gal(b1-4)Glc
# In short: as §1
binder,measurement,setting,value
B1,glycan array binding signal (z-score),[1],-0.097
same,glycan array binding signal (z-score),[2],-0.006
same,glycan array binding signal (z-score),[3],-0.148
same,glycan array binding signal (z-score),[4],-0.144
same,glycan array binding signal (z-score),Fuc(a1-2)Gal(b1-4)Glc,-0.127
same,glycan array binding signal (z-score),[5],-0.025
same,glycan array binding signal (z-score),[6],-0.142
same,glycan array binding signal (z-score),[7],-0.033
same,glycan array binding signal (z-score),[8],-0.131
same,glycan array binding signal (z-score),[9],-0.138
same,glycan array binding signal (z-score),[10],-0.161
same,glycan array binding signal (z-score),[11],0.237
same,glycan array binding signal (z-score),[12],1.7
same,glycan array binding signal (z-score),[13],1.68
same,glycan array binding signal (z-score),[14],8.48
same,glycan array binding signal (z-score),[15],13.6
same,glycan array binding signal (z-score),[16],7.46
same,glycan array binding signal (z-score),[17],-0.081
same,glycan array binding signal (z-score),Gal(a1-4)GlcNAc,-0.164
same,glycan array binding signal (z-score),Gal(b1-3)Gal,-0.15
same,glycan array binding signal (z-score),Gal(b1-3)Gal(b1-4)GlcNAc,-0.151
same,glycan array binding signal (z-score),Gal(b1-3)GalNAc,-0.163
same,glycan array binding signal (z-score),[18],-0.119
same,glycan array binding signal (z-score),[19],0.276
same,glycan array binding signal (z-score),[20],-0.106
same,glycan array binding signal (z-score),[21],-0.133
same,glycan array binding signal (z-score),[22],-0.131
same,glycan array binding signal (z-score),[23],-0.142
same,glycan array binding signal (z-score),[24],-0.116
same,glycan array binding signal (z-score),Gal3S(b1-4)GlcNAc,-0.123
same,glycan array binding signal (z-score),Gal6S(b1-3)GlcNAc,-0.152
same,glycan array binding signal (z-score),GalNAc(b1-4)GlcNAc,-0.159
same,glycan array binding signal (z-score),Glc(b1-4)Glc,-0.115
same,glycan array binding signal (z-score),Glc(b1-6)Glc,-0.128
same,glycan array binding signal (z-score),[25],-0.124
same,glycan array binding signal (z-score),[26],-0.138
same,glycan array binding signal (z-score),[27],-0.132
same,glycan array binding signal (z-score),[28],-0.117
same,glycan array binding signal (z-score),[29],1.63
same,glycan array binding signal (z-score),[30],-0.148
same,glycan array binding signal (z-score),[31],3.29
same,glycan array binding signal (z-score),[32],1.58
same,glycan array binding signal (z-score),[33],1.5
same,glycan array binding signal (z-score),[34],-0.149
same,glycan array binding signal (z-score),[35],-0.127

# Reference: the supplement of paper PMC8728848
